# Bioassay records (PubChem)
# Compounds with a hit are over-represented: about 1.5% of the library has one in this group of screens.
# MLL AF4-AF9 inh = inhibitors of human MLL-AF4/AF9 interaction; P42568; AlphaScreen, biotin-AF4 peptide binding to FLAG-AF9; inhibition, % at 10 µM; hit rate 0.47% among 350,000;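 active means every replicate reaching a set inhibition limit, whatever the replicate mean, cut at about 25% in these data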;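 further: 0% = plate neutral control median and 100% = total signal loss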
# RAD52 anneal inh = RAD52 (human) annealing inhibition; AID 651710; inhibition, % at 18.7 µM; P43351; hit rate 0.46% among 360,000; recombinant RAD52 DNA annealing, FRET fluorescence;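 active means every replicate showing at least 50% inhibition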
# Target sequence (P43351 whole entry, looked up): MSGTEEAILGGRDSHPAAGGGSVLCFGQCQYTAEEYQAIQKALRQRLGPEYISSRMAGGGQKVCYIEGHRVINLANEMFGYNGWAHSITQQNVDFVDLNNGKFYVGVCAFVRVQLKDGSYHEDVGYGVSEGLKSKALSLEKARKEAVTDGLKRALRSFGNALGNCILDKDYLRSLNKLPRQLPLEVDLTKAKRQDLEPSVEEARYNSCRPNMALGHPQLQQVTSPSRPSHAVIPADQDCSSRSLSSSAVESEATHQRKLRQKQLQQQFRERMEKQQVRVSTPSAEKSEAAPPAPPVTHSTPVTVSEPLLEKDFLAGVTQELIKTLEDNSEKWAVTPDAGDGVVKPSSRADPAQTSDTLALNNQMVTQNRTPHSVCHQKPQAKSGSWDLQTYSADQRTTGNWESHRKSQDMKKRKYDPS
# NSD2 inh = inhibitors of human histone methyltransferase NSD2. O96028. NSD2 peptide methylation, AlphaScreen, 120 min. inhibition, % at 12.5 µM. hit rate 0.54% among 310,000. AID 743445; in the data active means inhibition above about 50%
# CASP6 VEID inh = inhibitors of human caspase-6; inhibition, % at 12.5 µM; hit rate 0.53% among 350,000; AID 686996; purified caspase-6, Z-VEID-R110 cleavage fluorescence; P55212;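 active means mean inhibition across replicates at least about 35%, with every replicate also reaching that limit, limit read from the data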;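 further: 0% = median of neutral control wells and 100% = no fluorescence left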
# miR122 inh = blocks miR-122 activity in Huh7 sensor cells; Huh7 miR-122 Renilla luciferase sensor, 48 h; neutral wells = 0, positive control = 100; activation (reporter increase), % at 12.5 µM; hit rate 0.3% among 340,000;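 active means mean replicate activation score at least 90 and every replicate individually at or above 90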;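 further: higher luciferase means less miR-122 activity so hits act as miR-122 inhibitors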
# Starred values were filed as active, the others as inactive; . = no result shown; [ ] = another dose, or the depositor's remark.
SMILES,MLL AF4-AF9 inh,RAD52 anneal inh,NSD2 inh,CASP6 VEID inh,miR122 inh
O=C1NC(=O)/C(=C\c2ccc(O)cc2O)S1,-6,-23,102*,87*,.
COc1c(-c2ccc(O)c(O)c2)oc2cc(O)cc(O)c2c1=O,-4,-18,.,48*,-15
C[C@@H]1CN([C@@H](C)CO)C(=O)Cc2cc(N(C)C)ccc2O[C@@H]1CN(C)Cc1ccc(-c2ccccc2)cc1,42*,7,.,-1,-7[16.7 µM]
Cc1cc(=O)c2c(N(C)C)cccc2[nH]1,32*,19,23,-3,8
C[C@H]1CCCCO[C@H](CN(C)Cc2ccccc2)[C@@H](C)CN([C@@H](C)CO)C(=O)c2cc(NS(=O)(=O)c3ccc(Cl)cc3)ccc2O1,7,47,.,3,-8[16.7 µM]
O=C(c1ccc(S(=O)(=O)N2CCOCC2)cc1)N(c1ccccc1)C1C=CS(=O)(=O)C1 (configuration not stated),.,.,5,.,-5
COc1cc(NCc2ccccc2O)c2ncccc2c1,3,-11,-1,4,.
C=C(C)C(=O)Nc1cccc(C2=NOC3(C2)C[C@@H](C(N)=O)N(C(=O)C(=C)C)C3)c1 (some centres not stated),-60,-49,.,38*,0
COC(=O)c1ccc(C)c(NC(=O)CSc2sc3c(O)cc(=O)[nH]c3c2C#N)c1,-1,-42,28,54*,-4
C#CC[N+]1(CC#Cc2ccccc2)CCCC1,.,.,1,.,.
CCOc1ccc(NC(=S)NC23CC4CC(CC(C4)C2)C3)cc1,-6,-29,0,0,2
COC(=O)c1ccccc1NC(=O)c1cc(-c2ccco2)on1,0,-19,2,66*,2
O=C1c2ccccc2[C@@H]2C[C@@H](O)[C@H](Nc3cccc4ccccc34)CCN12,0,-17,.,39*,.
O=C(COC(=O)c1cccs1)Nc1cccc(S(=O)(=O)NC2=NCCCCC2)c1,-11,-1,1,-6,.
O=C(NC[C@@H]1CC[C@@H]2[C@@H](CN2C(=O)CN2CCOCC2)O1)NC1CCCCC1,0,4,.,3,.
CCOC(=O)C1=C(C)NC(C)=C(C(=O)OCC)C1C(=O)OCC(=O)NC(C)c1ccccc1 (configuration not stated),-2,-12,-7,46*,0
COc1cccc(C2=Nc3cccc4cccc(c34)N2)c1,33*,-8,4,-2,3
COc1ccc(S(=O)(=O)Nc2ccc3c(c2)C(=O)N(C)C[C@@H](OC)[C@@H](C)CN[C@H](C)CO3)cc1,1,4,.,0,.
NC(=O)N/N=C/c1sc(N2CCCCC2)nc1-c1cccs1,30*,-6,12,9,0
COc1cccc(NC(=O)Nc2ccc3c(c2)OC[C@@H](C)NC[C@H](C)[C@@H](OC)CN(C)C3=O)c1,14,76*,.,-12,6[16.7 µM]
CSc1ccccc1NC(=O)Nc1ccccc1,10,-4,-1,44*,20
C[C@@H]1CCCCO[C@H](CN(C)Cc2ccc3c(c2)OCO3)[C@H](C)CN([C@@H](C)CO)C(=O)c2cc(NS(=O)(=O)c3ccc(Cl)cc3)ccc2O1,15,47,.,2,-5[16.7 µM]
O=C1C=C(/C=C/c2ccccc2)C[C@@H](c2ccc(F)cc2)C1,9,-8,.,1,3
C[C@@H]1CN([C@H](C)CO)C(=O)Cc2cc(NC(=O)Cc3cn(C)c4ccccc34)ccc2O[C@@H]1CN(C)C(=O)Nc1ccc(F)cc1,-4,4,.,-1,-3[16.7 µM]
Cc1noc(C)c1NC(=O)N(C)C[C@H]1Oc2c(NS(=O)(=O)c3ccc(F)cc3)cccc2C(=O)N([C@H](C)CO)C[C@@H]1C,-1,-8,.,-2,.
Cc1cc(C)c(S(=O)(=O)NCCCn2ccnc2)cc1C,6,-5,-1,-16,129*
Cc1cc(S(=O)(=O)NCc2ccco2)c(C)cc1Cl,1,-16,3,4,67
